# From PubChem
# IL-1B inflam inh: blocks inflammasome-driven IL-1 beta release; THP-1 LPS/ATP IL-1B secretion, AlphaLISA, 16 h; stronger effect = lower value; activity change, % at 57.5 µM; actives 4.7% (n = 360,000); in the data active = activity change below about -50%; inconclusive = mostly about -30% to -49%
#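 THP-1 cells pretreated 1 hr with compounds (up to 57.5 uM final), then stimulated with LPS (250 ng/mL final) plus ATP (1.25 mM final); secreted IL-1B measured by AlphaLISA after 16 hr, decreased signal indicating inhibition.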
# TDP1 cell CPT: growth inhibition of DT40 Tdp1-/-;hTDP1 cells with camptothecin (screen for TDP1 inhibitors); chicken DT40 Tdp1-/-;hTDP1 cells + 20 nM CPT, ATP luminescence, 48 h; Potency, µM (titrated, usually from 46.2 µM), inactives show top-dose activity change, negative = growth inhibition, actives largely listed as inhibitors; actives 12% (n = 420,000); also: potency is read from the fitted curve at half-maximal effect; nearly all actives have a fitted effect of over 55% in size
#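 Chicken DT40 Tdp1-/- cells complemented with human TDP1, 400 cells/well, exposed to compounds plus 20 nM camptothecin for at least 48 h at 37 C; viability read as ATP content by CellTiter-Glo luminescence.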
# uPA generation: inhibitors of cell surface uPA generation; cell surface uPA generation assay, qHTS; Potency, µM (series often up to 38.3 µM), for the others: at the top dose activity change, negative = inhibition, most hits filed as inhibitors; actives 0.31% (n = 330,000); AID 540303; active = well fitted inhibition curve with a large enough effect; inconclusive = small, poorly fitted or top-dose-only effect; inactive = no such curve, though single readings can be large or run the other way; tested in mouse RAW 264.7 cells; also: potency is read from the fitted curve at half-maximal effect; nearly all actives have a fitted effect of over 55% in size
# HT1080 IDH1KD tx: kills HT-1080 cells with IDH1 knockdown | HT-1080 IDH1 knockdown viability, ATP luminescence, 48 h | actives 2% (n = 360,000) | Potency, µM (highest dose often 46.1 µM), without a hit: at the highest dose activity, negative = toxicity, usual class: cytotoxic;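 also: potency is read from the fitted curve at half-maximal effect; 0% = DMSO wells and -100% = cell-free medium wells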
#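 Using the IDH1-knockdown HT-1080 line run in the same batch and compound series as the NT line, viability after 48 h at 37 °C was determined by CellTiter-Glo luminescence and expressed as % activity.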
# DT40 TDP1 no CPT: qHTS for Inhibitors of human tyrosyl-DNA phosphodiesterase 1 (TDP1): qHTS in cells in absence of CPT | Potency, µM (series often up to 46.2 µM), for inactives: at the highest dose activity change, negative = growth inhibition, hits mostly inhibitors | AID 686978, 2013 | DT40 Tdp1-/- hTDP1 cells, no CPT, ATP luminescence, 48 h | actives 15% (n = 420,000); also: potency is read from the fitted curve at half-maximal effect; nearly all actives have a fitted effect of over 55% in size
#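 Cells were dispensed at 400 per well, compounds added by pin tool, plates incubated ≥48 hr at 37 °C, then CellTiter-Glo added for 30 min at room temperature before luminescence reading. Line: DT40 Tdp1-/- complemented with hTDP1; camptothecin omitted.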
# HT1080-NT tox: kills 2HG-producing HT-1080-NT fibrosarcoma cells. HT-1080-NT fibrosarcoma viability, CellTiter-Glo ATP luminescence, 48 h. Potency, µM (highest dose often 46.1 µM), for the others: at the top dose activity, negative = less viability, hits mostly cytotoxic. actives 1.6% (n = 360,000);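 also: NT is the 2HG producing partner of a matched IDH1 knockdown line; potency is read from the fitted curve at half-maximal effect; 0% = DMSO-treated cells and -100% = media-only wells without cells; nearly all actives have a fitted effect of over 55% in size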
#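 Luminescent CellTiter-Glo readout after 48 hours of compound exposure at 37 degrees C defined viability of HT-1080-NT cells. Activity was normalized to DMSO wells and cell-free media wells; concentration-response curves were fitted and assigned curve classes.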
# * = called active by the depositor; ? = inconclusive; nt = no result shown; [ ] = remark or other dose. Sampled rows, rich in hits. Any-hit rate of the full collection: about 19%. Unless noted, calls follow the shape of the dose curve; as a rule, active = well fitted curve in the direction sought with a large enough effect; inconclusive = small, poorly fitted or top-dose-only effect, or another doubt; inactive = no such curve, though single readings can be large; an effect the other way counts as inactive or inconclusive. Unless noted, % is scaled to controls: 0 for no effect and ±100 for the full control effect.
SMILES,IL-1B inflam inh,TDP1 cell CPT,uPA generation,HT1080 IDH1KD tx,DT40 TDP1 no CPT,HT1080-NT tox
CCOC(=O)C1(C)CCN1C(=O)c1cc(F)ccc1C (configuration not stated),8.5,?,nt,13.3%,-15.3%,12.4%
CN(C)c1ccc(CNC(=O)c2cnc3sc(N4CCOCC4)nn3c2=O)cc1,nt,-28.9%,nt,nt,1.3%,nt
COc1ccc(-n2c(=O)c(CCc3ccccc3)nc3cncnc32)cc1,nt,-25.0%,nt,nt,-3.3%,nt
COC(=O)c1ccc(NC(=O)CSc2cn(CC(=O)N3CCCCC3)c3ccccc23)cc1,nt,20.6µM*,nt,nt,?,nt
Cc1cccc(C)c1N1CCN(C(c2cc3ccccc3o2)c2nnnn2C(C)(C)C)CC1 (configuration not stated),9.4,14.6µM*,nt,?,?,3.9%
COc1ccc(C(=O)OCc2cc(=O)n3nc(C4CC4)sc3n2)cc1OC,nt,-18.5%,nt,nt,-15.1%,nt
COc1ccc(C(N)c2csc(Nc3ccc(S(C)(=O)=O)cc3)n2)cc1 (configuration not stated),-25.2,23.1µM*,nt,-8.3%,?,-17.5%
CCOC(=O)N1CCN(C(=O)c2cc(COc3cccc(C(F)(F)F)c3)on2)CC1,-22.4,?,9.4%,1.7%,16.4µM*,2.1%
C[C@H](CO)N1C[C@H](C)[C@H](CN(C)Cc2ccccc2)Oc2ncc(Br)cc2C1=O,-25.3,-11.7%,nt,-1.8%,-22.6%,-2.5%
O=C(CCCn1c(=S)[nH]c2cc3c(cc2c1=O)OCO3)N1CCN(c2ccccc2F)CC1,8.7,?,nt,0.0%,18.4µM*,7.3%
O=C(CCC1CCCCC1)Nc1ccc(C(=O)c2ccncc2)cc1,-92.2*,?,-5.0%,-0.3%,?,-3.5%
Cc1ccc(CNCCCn2cnc3c(OCc4ccccc4)ncnc32)o1,-20.5,?,10.7%,-6.4%,?,-7.1%
COc1ccccc1/C=C/C=N/n1c(COc2ccccc2)n[nH]c1=S,3.1,?,0.8%,18.6%,14.6µM*,5.4%
CCOc1ccc(N2C(=O)CC(Sc3n[nH]c(-c4ccccc4)n3)C2=O)cc1 (configuration not stated),4.4,7.31µM*,7.5%,0.8%,7.31µM*,0.7%
O=C(NCCc1ccc(Cl)cc1)c1ccc(S(=O)(=O)N2CCCC2)cc1,7.6,?,-1.2%,-18.8%,?,-2.2%
CCCCn1nnnc1C(c1cc2ccccc2o1)N1CCN(c2ccncc2)CC1 (configuration not stated),-60.8*,20.6µM*,nt,?,23.1µM*,?
C=CCCC(=O)N1C[C@H]2CON(C)[C@H]2C[C@H]1c1cccc(N2CCOCC2)c1,-2.2,0.4%,nt,1.6%,-3.4%,11.7%
CC(C)c1ccc(/C=C/C(=O)Nc2nncs2)cc1,-6.2,?,-4.0%,-29.4%,13µM*,-21.4%
COc1ccc(C(=O)N2c3ccc(F)cc3CCC2C)cc1OC (configuration not stated),-12.4,?,-2.8%,-0.8%,?,-2.7%
COc1cc(NC(=O)Cn2cc(C(=O)c3ccc(F)cc3)c(=O)c3ccc(C)nc32)cc(OC)c1,nt,?,nt,nt,-25.0%,nt
Cc1ccc(C(=O)N[C@@H](Cc2ccccc2)C(=O)N2CCC3(CC2)NCCc2[nH]cnc23)cc1C,2.6,?,3.7%,0.4%,?,0.8%
CCN(CC)C(=O)CSc1nc2cc3c(cc2c(=O)n1CCCC(=O)NCCc1ccc(OC)c(OC)c1)OCO3,?,?,-2.4%,2.1%,18.4µM*,6.7%
Cc1ccc(Cn2c(C)c3cnn(CC(=O)N4CCN(c5ccc(F)cc5)CC4)c(=O)c3c2C)cc1,nt,10.3µM*,nt,nt,11.6µM*,nt
